Reference: PubChem BioAssay (NCATS)
Records with an inconclusive call do not appear. A number with no mark means an inactive call. The call rests on the fitted dose curve; in most records, active means well fitted activation curve with a large enough effect; inconclusive means small, poorly fitted or top-dose-only effect; inactive means flat fitted curve, though single readings scatter.

assay: Primary redox qHTS assay for identification of artifact compounds. (AID 1845223); conditions: Amplex Red/HRP redox cycling with DTT, fluorescence; series mostly up to 53.8 µM; redox activity (% of DA3003): at the top concentration;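 further: 0% = DMSO and 100% = reference compound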
How it was run: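 Amplex Red (25 uM) and HRP (250 mU/mL) in HBSS, with compounds for 15 min, then 250 uM DTT for 30 min, room temperature, dark. Fluorescence 525/598 nm read; normalized to DMSO and 10 uM DA3003; Hill fit.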

Row | Compound | redox activity (% of DA3003)
1 | C[C@@H]1O[C@@H](O[C@@H]2[C@@H](O)[C@H](O[C@@H]3[C@@H](O)[C@@H](O)[C@H](O[C@H]4[C@H](OC(=O)[C@]56CCC(C)(C)C[C@H]5C5=CCC7[C@@]8(C)C[C@H](O)[C@H](O[C@@H]9O[C@@H](C)[C@H](O)[C@@H](O)[C@H]9O)[C@@](C)(CO)C8CC[C@@]7(C)[C@]5(C)C[C@H]6O)O[C@H](C)[C@H](O)[C@@H]4O)O[C@H]3C)OC[C@H]2O)[C@H](O)[C@H](O)[C@H]1O (stereo partly drawn) | 10.9% [at 11.5 µM]
2 | C=C1C(=O)OC2/C=C(\C)CC/C=C(\C(=O)O)CC/C=C(\C)CCC12 (stereo not drawn) | -0.589%
3 | Cc1nn(C)c(COc2ccc(N3CCN(S(=O)(=O)N(C)C)CC3)cc2)c1-c1cccc2c(CCCOc3cccc4ccccc34)c(C(=O)O)n(CCN3CCOCC3)c12 | -5.58%
4 | C=CC(C)(O)CO[C@@H]1O[C@H](CO)[C@@H](O)[C@H](O)[C@H]1O (stereo partly drawn) | -12.8%
5 | O=c1c2cccnc2n(-c2cccc([N+](=O)[O-])c2)c(=O)n1Cc1ccncc1 | -6.25%
6 | C=C1[C@@H]2[C@H]3OC(=O)C(=C)[C@@H]3CC[C@@](C)(O)[C@@H]2C[C@@H]1O[C@@H]1O[C@H](CO)[C@@H](O)[C@H](O)[C@H]1O | -9.45% [at 25.6 µM]
7 | CCC(=O)O[C@]1(C(=O)CCl)[C@@H](C)C[C@H]2[C@@H]3C[C@H](F)C4=CC(=O)C=C[C@]4(C)[C@@]3(F)[C@@H](O)C[C@@]21C | -3.91%
8 | CC(=O)O[C@@H]1[C@H]2[C@@H](OC(=O)c3ccccc3)[C@@H](C)C[C@]2(O)[C@H](OC(C)=O)[C@@]2(C)[C@@H]3CC(C)(C)C(=O)[C@]3(OC(C)=O)C[C@@]12C | 6.88% [at 25.6 µM]
